Measurements: PubChem BioAssay
The source made the active and inactive calls.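 How the source made its calls, unless noted: active means compound that reduces growth-factor-driven endothelial tube area in a mixed cell culture, no cutoff stated; inactive means the rest.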

Legend:
[1] = Wnt pathway potentiators raising nuclear beta-catenin – imaging, WNT3A-conditioned medium, mouse C2C12, NPC library, primary screen (AID 1117326; in the data active means nuclear beta-catenin stimulation mostly above about 4.2%, no sharp cut-off; inactive means mostly below about 10%; further: reference of the scale not given here); details: stronger effect = higher value
[2] = stimulators of insulin release from INS-1E, primary screen, cell-based, 5 mM glucose, NPC library (AID 1117329;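 active means compound raises insulin release from rat beta cells at 5 mM glucose, no numeric limit stated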; further: reference of the scale not given here); details: rat INS-1E insulin secretion, at 10 µM, stronger effect = higher value
[3] = growth inhibition of GSK3B-pretreated HCT116 cells – cell-based, CellTiter-Glo, 0.2 to 20 µM (AID 1117336;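 active means compounds lowering colon cancer cell viability after pretreatment blocking the GSK3B kinase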); details: HCT116 viability after GSK3B inhibitor, at 20 µM, stronger effect = higher value
[4] = inhibition of endothelial tube formation, primary screen, imaging, VEGF stimulated, CD31 staining, tube area, NPC library (AID 1117340); details: VEGF-stimulated ADSC/ECFC co-culture, at 10 µM, stronger effect = higher value
[5] = GLP1 release stimulators, primary, NCI-H716, NPC library (AID 1117341;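 active means compound raises GLP1 secretion from the human gut endocrine cells, with no numeric limit stated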; further: reference of the scale not given here); details: NCI-H716 cells, at 10 µM, stronger effect = higher value
[6] = HCT116 colon cancer cell growth inhibition, primary screen, CellTiter-Glo luminescence, NPC library (AID 1117342;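 active means compounds that lower survival of HCT116 colon cancer cells in the luminescence readout, no numeric limit stated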); details: at 20 µM (top of the series)
[7] = reduced SW480 viability measured with CellTiter-Glo, NPC library, primary (AID 1117343;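 active means compounds that lower viability of the colon cancer cells in the luminescence readout, with no numeric limit stated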); details: CellTiter-Glo luminescence; at 20 µM (top of the series)
[8] = NPC library primary testing for decreased DLD-1 cell viability via CellTiter-Glo (AID 1117346;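 active means compounds that lower survival of DLD-1 colon cancer cells in the luminescence readout, no cutoff given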); details: DLD-1 viability, CellTiter-Glo luminescence; at 20 µM (top of the series)

SMILES	nuclear beta-catenin stimulation ([1]; at 10 µM)	nuclear beta-catenin stimulation ([1]; stimulation, at 2 µM)	insulin secretion stimulation [2]	viability decrease [3]	tube area decrease [4]	GLP1 secretion stimulation [5]	inhibition of viability [6]	viability decrease (inhibition) [7]	viability decrease (inhibition) [8]
CCCCCCCCCCCCSCCOCCO	0.7% (inactive)	2%	-1.7% (inactive)	9.65% (inactive)	6.6% (inactive)	1.9% (inactive)	-38.8% (inactive)	122% (active)	94.7% (active)
OC(C#CCN1CCCC1)(c1ccccc1)c1ccccc1	1.6% (inactive)	0.1%	4.7% (inactive)	20.5% (inactive)	11.1% (inactive)	5.5% (inactive)	21.4% (inactive)	9.7% (inactive)	-4.2% (inactive)
CCCCNC(=O)NS(=O)(=O)c1ccc(N)cc1	1.6% (inactive)	0.7%	0.4% (inactive)	2.75% (inactive)	-10.5% (inactive)	1.9% (inactive)	1.4% (inactive)	27.3% (inactive)	8.7% (inactive)
COc1ccc(/C=C/C(=O)c2ccc(OC)cc2OC)cc1	7.4% (inactive)	-0.5%	2.6% (inactive)	77.7% (active)	54.9% (active)	-6.1% (inactive)	58.1% (active)	94.5% (active)	81.6% (active)
Nc1nnnn1-c1ccccc1	-0.2% (inactive)	0.5%	-1.6% (inactive)	-7.65% (inactive)	-14.5% (inactive)	2.4% (inactive)	5.4% (inactive)	56.4% (active)	-1.05% (inactive)
CON=C(C(=O)N[C@@H]1C(=O)N2C(C(=O)O)=C(C[N+]3(C)CCCC3)CS[C@H]12)c1csc(N)n1	-2.1% (inactive)	0.2%	3.1% (inactive)	4.1% (inactive)	2.5% (inactive)	-0.7% (inactive)	-21.3% (inactive)	-14.4% (inactive)	-9.8% (inactive)
N[C@H](C(=O)O)[C@@H](O)c1ccc(O)c(O)c1	0.1% (inactive)	0%	11.2% (inactive)	31.7% (inactive)	1.4% (inactive)	-4.8% (inactive)	6.7% (inactive)	21.5% (inactive)	2.8% (inactive)
Oc1cn2c(n1)Nc1ccc(Cl)c(Cl)c1C2	0.1% (inactive)	2.5%	0.6% (inactive)	-54.9% (inactive)	40.1% (active)	4.1% (inactive)	-2.2% (inactive)	-21.9% (inactive)	-16.9% (inactive)
Cc1ncc(CO)c(C=O)c1O	-0.2% (inactive)	0.6%	2.8% (inactive)	-8.9% (inactive)	-6.1% (inactive)	-2.6% (inactive)	13.3% (inactive)	24.3% (inactive)	-1.4% (inactive)
CCCCNc1ccc(C(=O)OCCN(CC)CC)cc1	4% (inactive)	1.7%	7.25% (inactive)	50.2% (active)	19.5% (inactive)	3.7% (inactive)	81.8% (active)	60.6% (active)	88.7% (active)
COc1ccc(CCC(C)=O)cc1	0.1% (inactive)	2.7%	0.3% (inactive)	-3.4% (inactive)	-21% (inactive)	-3.2% (inactive)	-0.8% (inactive)	-0.7% (inactive)	-19.4% (inactive)
O=S(=O)(O)c1ccc2c(N=Nc3ccc(S(=O)(=O)O)c4ccccc34)c(O)c(S(=O)(=O)O)cc2c1	0.7% (inactive)	0.1%	2.6% (inactive)	0% (inactive)	11.5% (inactive)	-3.9% (inactive)	2.8% (inactive)	19.3% (inactive)	6.8% (inactive)
CCCCCCCCCCCCCCCC(=O)OCC(COC(=O)CCCCCCCCCCCCCCC)OC(=O)CCCCCCCCCCCCCCC	-0.4% (inactive)	-0.6%	2.5% (inactive)	-7.6% (inactive)	-17.9% (inactive)	-5.4% (inactive)	-1.3% (inactive)	2.7% (inactive)	-6.5% (inactive)
NC(=Nc1ccccc1)Nc1ccccc1	0.2% (inactive)	1.4%	13.9% (inactive)	24.6% (inactive)	10.1% (inactive)	2.8% (inactive)	-1% (inactive)	77.3% (active)	75.2% (active)
COc1ccccc1OC(=O)Oc1ccccc1OC	1.1% (inactive)	0.3%	-2.4% (inactive)	6.05% (inactive)	14.8% (inactive)	1.6% (inactive)	3.6% (inactive)	31.6% (inactive)	14.4% (inactive)
Cc1c(C(C)C)c(=O)n(-c2ccccc2)n1C	-0.3% (inactive)	-0.2%	-0.6% (inactive)	-2.5% (inactive)	-2.7% (inactive)	0.4% (inactive)	-15.5% (inactive)	36.6% (inactive)	8.15% (inactive)
